Screens as filed in PubChem BioAssay.
IL-1B inflam inh = blocks inflammasome-driven IL-1 beta release. THP-1 LPS/ATP IL-1B secretion, AlphaLISA, 16 h; stronger effect = lower value. activity change, % at 57.5 µM. 4.7% of 360,000 active. AID 743279; in the data active = activity change below about -50%; inconclusive = mostly about -30% to -49%; note: % is set by controls: 0 for no effect and ±100 for the full control effect
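THP-1 cells pretreated 1 hr with compounds (up to 57.5 uM final), then stimulated with LPS (250 ng/mL final) plus ATP (1.25 mM final); secreted IL-1B measured by AlphaLISA after 16 hr, decreased signal indicating inhibition.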
TGFb SMAD3 inh = TGF-b pathway inhibition; HepG2 CAGA-GFP TGF-b/SMAD3 reporter, GFP fluorescence, 18 h; TGF-beta stimulated, 500 pg/mL final; Potency, µM (doses to about 46.1 µM), for the others: at the highest dose activity, negative = inhibition, hits mostly inhibitors; 1.2% of 410,000 active; AID 588855; note: potency is the fitted concentration of half-maximal effect; % is set by controls: 0 for no effect and ±100 for the full control effect; nearly all actives have a fitted effect of over 65% in size
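Using HEPG2 CAGA-GFP reporter cells at 1000 cells/well, we pinned test compounds, stimulated with recombinant TGF-beta (500 pg/mL final) and measured total well GFP after 18 h.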
TDP1 inh = TDP1 (human) enzyme inhibition; Q9NUW8; recombinant TDP1, AlphaScreen DNA substrate cleavage; Potency, µM (top dose mostly 130 µM), inactives show at the highest dose activity change, negative = inhibition, actives largely listed as inhibitors; 0.28% of 350,000 active; AID 485290; note: potency is the fitted concentration of half-maximal effect; % is set by controls: 0 for no effect and ±100 for the full control effect; nearly all actives have a fitted effect of over 40% in size
Target sequence (Q9NUW8 whole entry, looked up): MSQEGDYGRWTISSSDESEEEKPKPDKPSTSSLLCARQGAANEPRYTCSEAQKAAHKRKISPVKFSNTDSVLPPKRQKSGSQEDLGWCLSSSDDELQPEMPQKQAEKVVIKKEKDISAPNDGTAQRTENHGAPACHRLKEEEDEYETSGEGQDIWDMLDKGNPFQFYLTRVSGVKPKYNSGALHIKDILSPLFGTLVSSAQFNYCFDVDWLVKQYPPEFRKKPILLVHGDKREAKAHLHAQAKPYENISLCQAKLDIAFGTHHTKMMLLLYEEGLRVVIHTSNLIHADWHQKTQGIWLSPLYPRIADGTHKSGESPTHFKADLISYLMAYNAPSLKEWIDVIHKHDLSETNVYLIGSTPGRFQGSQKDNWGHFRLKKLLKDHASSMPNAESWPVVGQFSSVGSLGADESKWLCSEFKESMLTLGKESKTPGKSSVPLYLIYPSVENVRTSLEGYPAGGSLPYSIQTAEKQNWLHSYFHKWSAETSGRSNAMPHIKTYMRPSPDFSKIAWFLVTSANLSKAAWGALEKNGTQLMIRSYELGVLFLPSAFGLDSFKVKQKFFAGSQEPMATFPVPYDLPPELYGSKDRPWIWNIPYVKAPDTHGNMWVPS
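Recombinant human Tdp1 (E. coli-expressed, 1 nM final) preincubated with compounds 15 min at room temperature, then 5'-biotin/3'-phosphotyrosine-FITC DNA substrate (15 nM final) added for 5 min. AlphaScreen beads (10 ug/ml final) added 10 min; cleavage lowers signal.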
TDP1 cell CPT = DT40-hTDP1 cell growth loss with CPT; 12% of 420,000 active; Potency, µM (doses to about 46.2 µM), without a hit: at the top dose activity change, negative = growth inhibition, hits mostly inhibitors; chicken DT40 Tdp1-/-;hTDP1 cells + 20 nM CPT, ATP luminescence, 48 h; AID 686979; note: potency is the fitted concentration of half-maximal effect; % is set by controls: 0 for no effect and ±100 for the full control effect; nearly all actives have a fitted effect of over 55% in size
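Chicken DT40 Tdp1-/- cells complemented with human TDP1, 400 cells/well, exposed to compounds plus 20 nM camptothecin for at least 48 h at 37 C; viability read as ATP content by CellTiter-Glo luminescence.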
HepG2 tox = counter-screen for TGF-b inhibitors: cytotoxicity in HepG2 cells | HepG2 CAGA-GFP viability, ATP luminescence, 18 h | Potency, µM (titrated, usually from 46.1 µM), for the others: top-dose activity change, negative = cytotoxicity, most hits filed as cytotoxic | 0.76% of 410,000 active; note: potency is the fitted concentration of half-maximal effect
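CellTiter-Glo luminescence gave cytotoxicity after 18 hours at 37 degrees C. The cells were HepG2 CAGA-GFP in 1% FBS DMEM, stimulated with 500 pg/mL TGF-beta after compound addition. %Activity was normalised to no-cell wells (complete cell-killing) and DMSO (no toxicity), and curves were fitted and classified.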
TDP1 cell noCPT = qHTS for Inhibitors of human tyrosyl-DNA phosphodiesterase 1 (TDP1): qHTS in cells in absence of CPT | DT40 Tdp1-/- hTDP1 cells, no CPT, ATP luminescence, 48 h | Potency, µM (titrated, usually from 46.2 µM), for the others: top-dose activity change, negative = growth inhibition, actives largely listed as inhibitors | 15% of 420,000 active | AID 686978, 2013; note: potency is the fitted concentration of half-maximal effect; % is set by controls: 0 for no effect and ±100 for the full control effect; nearly all actives have a fitted effect of over 55% in size
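Camptothecin absent (DMSO only). Human TDP1-complemented DT40 knockout cells, 400 cells/well, 37 °C for minimum 48 hr; ATP measured via CellTiter-Glo, 30 min dark incubation, luminescence.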
* marks the source's active call; other numbers are inactive results; i = inactive; ? = inconclusive; . = not tested or not shown; [ ] = another dose, or the depositor's remark. Hits are enriched below; roughly 19% of the tested compounds scored in any of these assays. Unless noted, calls come from the whole dose curve; as a rule, active = well fitted curve in the direction sought with a large enough effect; inconclusive = small, poorly fitted or top-dose-only effect, or another doubt; inactive = no such curve, though single readings can be large; an effect the other way counts as inactive or inconclusive.

SMILES	IL-1B inflam inh	TGFb SMAD3 inh	TDP1 inh	TDP1 cell CPT	HepG2 tox	TDP1 cell noCPT
Cc1sc(NC(=S)NC(=O)CCc2ccccc2)c(C(N)=O)c1C	44	?	0%	0.21µM*	13%	0.18µM*
COc1ccc(N2CCN(C(CNC(=O)C(=O)NCCc3c[nH]c4ccccc34)c3ccco3)CC2)cc1 (stereo not drawn)	-52*	-23%	4%	-16%	-38%	?
CCCC(=O)Nc1ccc(NC(=S)NC(=O)c2cccs2)cc1	-15	1%	0%	-15%	-1%	-9%
CC(=O)/C(=C\Nc1ccc(OCc2ccccc2)cc1)c1ccccc1	-6	8%	0%	18µM*	0%	29µM*
CCOC(=O)c1cc(S(=O)(=O)NCc2ccc(Cl)cc2)[nH]n1	.	3%	-4%	-10%	-5%	-20%
CC1CCc2c(sc3nc(CN4CCOCC4)nc(Sc4ccccc4)c23)C1 (stereo not drawn)	-20	-11%	3%	?	-2%	21µM*
CCCCNC(=S)NCc1ccc2c(c1)cc(C)n2C	10	?	8%	?	-32%	?
CCCCn1c(N)c(N(Cc2ccccc2OC)C(=O)c2ccc([N+](=O)[O-])s2)c(=O)[nH]c1=O	65	?	.	?	-30%	18µM*
COc1ccccc1Cc1c(-c2cccc(Br)c2)nc2c(C)cc(Br)cn12	20	?	.	16µM*	-47%	23µM*
CCOc1ccc(CCNC(=O)c2cc3sccc3n2C)cc1OCC	-6	-12%	6%	16µM*	-11%	10µM*
Cc1cc(C)c(OCCCNC2CCCC2)c(Br)c1	-55*	1%	.	13µM*	-31%	7.3µM*
O=C(COC(=O)/C=C/c1ccco1)Nc1ncc(C(F)(F)F)cc1Cl	18	10%	13µM*	-8%	-6%	?
CC1CN(S(=O)(=O)c2cccc(C(=O)NN3CCN(C)CC3)c2)CC(C)O1 (stereo not drawn)	7	-6%	4%	1%	5%	9%
COc1ccc(Cn2ccc3nc(C)c(C(=O)Nc4cc(OC)c(OC)c(OC)c4)cc3c2=O)cc1	.	5%	10%	?	5%	?
O=C(Oc1ccc2c(-c3ccccc3)cc(=O)oc2c1)C1CCCCC1	-7	5%	0%	?	-4%	?
COc1ccc2[nH]c(C)c(CCNC(=S)Nc3ccc(C)cc3)c2c1	-26	?	8%	18µM*	-24%	?
Cc1ccc(O)c(-c2ccnc3cc(-c4ccc(Cl)cc4)nn23)c1	.	12%	-1%	-20%	-14%	?
COC(=O)c1ccc(Cn2nc(-c3ccccc3)ccc2=O)cc1	18	-1%	.	-4%	8%	2%
CC(=O)OC(C[N+]1(C)CCCCCC1)c1ccccc1 (stereo not drawn)	-5	-5%	.	0%	-3%	2%
COc1ccc(Cl)cc1C(=O)CSc1nnnn1C1CCCC1	?	-23%	-9%	16µM*	-20%	18µM*
Cc1cccc(Cc2c(C)nc3nc(SCc4ccccc4F)nn3c2C)c1	.	10%	5%	13µM*	4%	9.2µM*
Cc1ccc(-n2nc(C(=O)Nc3ccc(F)cc3Cl)c(=O)n(C)c2=O)cc1	.	-4%	8%	-1%	14%	-12%
CCOc1ccccc1NC(=O)COc1cccc2c(=O)n(CCOC)ccc12	.	-1%	3%	12µM*	3%	13µM*
CCOC(=O)C1(Cc2ccccc2C)CCCN(C(=O)CCc2cccnc2)C1 (stereo not drawn)	13	-3%	-3%	16µM*	2%	?
CCOC(=O)C1=C(C)NC(=S)NC1c1ccc(-c2cccc(Cl)c2C)o1 (stereo not drawn)	-14	?	5%	16µM*	-45%	12µM*
SMILES	IL-1B inflam inh	TGFb SMAD3 inh	TDP1 inh	TDP1 cell CPT	HepG2 tox	TDP1 cell noCPT
Cc1c(C(=O)NCc2ccccc2)oc2ccc(S(=O)(=O)N3CCC4(CC3)OCCO4)cc12	-11	-2%	3%	?	-11%	21µM*
Cc1ccc(NC(=O)c2ccc(N(Cc3ccccc3)S(C)(=O)=O)cc2)cc1	.	?	0%[12.3 µM]	?	-22%	12µM*
CCC(=O)O[C@@]1(C(=O)CCl)[C@@H](C)C[C@@H]2[C@H]3CCC4=CC(=O)C=C[C@@]4(C)[C@]3(F)[C@@H](O)C[C@@]21C	.	.	15%[21 µM]	.	.	.
C[C@@H]1CN([C@@H](C)CO)C(=O)c2cc(NC(=O)Nc3ccccc3)ccc2O[C@@H](C)CCCCO[C@H]1CN(C)C(=O)Nc1ccc(C(F)(F)F)cc1	?	-8%	.	?	0%	?
COc1ccccc1OCC(=O)NC1CCCc2ccccc21 (stereo not drawn)	3	-10%	-9%	-28%	-15%	?
CCC1(C2CCN(C(=O)c3ccccc3C)CC2)NC(=O)N(CCc2scnc2C)C1=O (stereo not drawn)	.	.	.	15%[9.04 µM]	.	4%
COc1cc2c(cc1OC)C(COc1ccccc1OC)N(C(=O)C(C)C)CC2 (stereo not drawn)	-27	3%	4%	11%	8%	-12%
O=C1OC(c2ccccc2)=N/C1=C/c1cccc(OC(=O)c2cccs2)c1	-52*	-7%	.	-3%	2%	-30%
Cc1cc2nc(-c3ccc(OCc4ccccc4F)cc3)cc(C(F)(F)F)n2n1	.	-6%	2%	?	-8%	?
CCCn1c2ccccc2c2cnn(CC(=O)N3CCCC(C)C3)c(=O)c21 (stereo not drawn)	.	-21%	1%	?	-23%	?
Cc1nc2nc(NC(=O)C(C)(C)C)[nH]n2c(=O)c1Cc1ccccc1	.	6%	2%	0%	-11%	-2%
COc1ccc(NC(=O)C2(C)Cc3c(-c4cccc(C(F)(F)F)c4)ccnc3O2)cc1OC (stereo not drawn)	7	-13%	.	16µM*	-17%	21µM*
